SMILES strings stand for the structures.

This test relates to H1 OCT4-GFP hESC. Description: survival Z score in repeat assay, Calcein AM perimeter-filtered objects (vs plate mean) (Z score (SD)); higher = more surviving cells, active = 3 or more. To be noted: 10 µM, 2 days, cells per well: 1500, rescreen. The procedure:
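Top perimeter-filtered hits were cherry-picked and rescreened in the same Calcein AM assay (H1 OCT4-GFP hESCs, 1500 cells/well, 10 µM, 2 days, objects with perimeter ≥100 µm). Results are per-plate Z scores; a hit is Z ≥3.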
As for `CC(N/C(=N\C#N)Nc1ccncc1)C(C)(C)C` (configuration not stated) [Pinacidil], the “survival Z score in repeat assay” value was 0.345 (inactive). In the case of `O=S(=O)(c1cccc2cnccc12)N1CCCNCC1`, the “survival Z score in repeat assay” value is 4.63 (active).

The values are drawn from the supplement of paper PMC3558484.
